The list is not random: actives were taken first. Their share in the collection is about 9.2%.
ELG1 DNA repair: blocks ELG1-dependent DNA repair in HEK293T cells | HEK293T ELG1-luciferase reporter, luminescence, 16 h; DNA damage induced by 5-fluorouridine | 330,000 compounds, 2.3% hits | Potency, µM (titrated, usually from 46.1 µM), for inactives: at the highest dose activity change, negative = inhibition, usual class: inhibitors; also: % is scaled to controls: 0 for no effect and ±100 for the full control effect; nearly all actives have a fitted effect of over 55% in size
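DMSO vehicle served as the neutral condition. Each well held 2,000 cells given 5-fluorouridine plus compound; after 16 hr at 37 °C/5% CO2, ONE-Glo was added and luciferase measured 30 min later.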
Rab9 prom act: activators of Rab9 promoter; AID 485297; Potency, µM (series often up to 9.22 µM), inactives show at the highest dose activation, negative = inhibition, most hits filed as activators; 320,000 compounds, 2.8% hits; Huh7 Rab9 promoter-luciferase reporter, luminescence, 24 h; also: % of control where 0% means no effect; nearly all actives have a fitted effect of over 60% in size
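Huh7 cells stably carrying Rab9 promoter–luciferase reporter, plated 1500 cells/well, compound added after 2 h and incubated 24 h at 37 °C; luciferase luminescence then read after 10 min with detection reagent.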
NPC1 promoter act: NPC1 promoter activation. Huh7 NPC1 promoter luciferase reporter, 24 h. Potency, µM (series often up to 9.22 µM), inactives show at the top dose activation, usual class: activators. 320,000 compounds, 2.4% hits. AID 485313; also: % of control where 0% means no effect; nearly all actives have a fitted effect of over 60% in size
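Quantitative HTS used a cell-based reporter: Huh7 cells stably bearing the NPC1 promoter upstream of luciferase were treated with compounds for 24 h, and promoter activation was read as luminescence.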
FLuc counter: inhibits or activates purified firefly luciferase, miR-21 counter-screen | purified FLuc, Km substrates, luminescence inhibition | Potency, µM (highest dose often 57.5 µM), without a hit: at the top dose activity change, negative = inhibition, most hits filed as inhibitors | 360,000 compounds, 6.9% hits;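 also: plate controls were vehicle for no effect and reference inhibitor for full effect; nearly all actives have a fitted effect of over 55% in size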
Target sequence (P08659 whole entry, looked up): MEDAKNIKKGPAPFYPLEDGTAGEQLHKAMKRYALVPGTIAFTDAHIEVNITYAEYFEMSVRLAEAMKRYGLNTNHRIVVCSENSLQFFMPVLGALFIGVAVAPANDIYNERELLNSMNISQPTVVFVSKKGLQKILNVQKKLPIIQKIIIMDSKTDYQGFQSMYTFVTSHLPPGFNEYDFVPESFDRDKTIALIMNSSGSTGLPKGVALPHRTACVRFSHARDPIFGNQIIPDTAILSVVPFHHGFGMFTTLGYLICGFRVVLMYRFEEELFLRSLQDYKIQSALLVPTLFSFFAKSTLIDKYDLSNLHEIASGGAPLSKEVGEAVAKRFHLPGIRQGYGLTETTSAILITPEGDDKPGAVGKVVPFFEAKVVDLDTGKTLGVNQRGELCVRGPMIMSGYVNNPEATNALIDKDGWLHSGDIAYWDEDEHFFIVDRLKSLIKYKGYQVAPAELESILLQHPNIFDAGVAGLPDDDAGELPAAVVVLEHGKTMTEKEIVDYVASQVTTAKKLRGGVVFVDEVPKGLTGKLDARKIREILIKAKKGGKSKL
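Purified P. pyralis luciferase (10nM final) with 10uM D-luciferin and 10uM ATP (Km levels) in 50mM Tris acetate pH 7.5, 10mM Mg acetate, 0.01% Tween-20, 0.05% BSA; qHTS 6-point titration, ~60 µM downward; luminescence read.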
SMN2 splice enh: enhancers of SMN2 splice variant expression | 210,000 compounds, 2.8% hits | Potency, µM (top dose mostly 46.1 µM), for the others: at the top dose activity change, positive = activation, usual class: activators | HEK293 SMN2-luciferase splicing reporter, luminescence, 30-36 h; also: % of control where 0% means no effect; nearly all actives have a fitted effect of over 55% in size
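qHTS luciferase splicing reporter: luminescence rises when SMN2 exon 7 is included in transfected HEK293 cells. Compound exposure lasted 30-36 h at 37C, with 4.5 mM final sodium butyrate as control, followed by a ONE-Glo read.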
ELG1 genotox: induces genotoxicity in HEK293T cells with luciferase-tagged ELG1 | HEK293T ELG1-luciferase reporter, luminescence, 16 h | 330,000 compounds, 1.3% hits | Potency, µM (doses to about 46 µM), for the others: at the top dose activity change, positive = activation, most hits filed as activators; also: % of control where 0% means no effect; nearly all actives have a fitted effect of over 60% in size
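Genotoxic stress is detected as increased luminescence from luciferase-tagged ELG1 in HEK293T cells, measured with ONE-Glo after a 16 hr treatment at 37 °C.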
Active calls of the source: *; ? = inconclusive; / = no result shown; [ ] = remark or other dose. Calls follow the shape of the dose curve; as a rule, active = well fitted curve in the direction sought with a large enough effect; inconclusive = small, poorly fitted or top-dose-only effect, or another doubt; inactive = no such curve, though single readings can be large; an effect the other way counts as inactive or inconclusive. Potency is read from the fitted curve at half-maximal effect.

SMILES	ELG1 DNA repair	Rab9 prom act	NPC1 promoter act	FLuc counter	SMN2 splice enh	ELG1 genotox
O=C1COc2ccc(C(=O)c3ccccc3C(=O)O)cc2N1	-6.1%	-1.1%	-0.3%	-1.3%	4.3%	2.1%
CCOc1cc(N2CCOCC2)c(OCC)cc1NC(C)C(=O)N1CCC(C)CC1 (stereo not given)	9.2µM*	-1.7%	-1.7%	0.7%	/	-4.3%
COc1ccc(-c2cc(C(=O)N3CCCC3)c3ccccc3n2)cc1	?	?	28.8%	4.26µM*	/	5.0%[9.26 µM]
COc1ccc(CN(CCC(c2ccccc2)C2CCOC(C)(C)C2)C(C)=O)cc1 (stereo not given)	16.4µM*	-4.5%	-1.9%	1.7%	-2.3%	-7.6%
CCn1c(SCC(=O)Nc2ccc3c(c2)OCCO3)nnc1-c1cccs1	0.4%	12.6%	-1.1%	10.7µM*	-2.4%	1.5%
CCOC(=O)c1cccc(NC(=O)CC(c2cc(OC)c(OC)c(OC)c2)N2Cc3ccccc3C2=O)c1 (stereo not given)	/	/	/	-5.9%	/	/
N#Cc1ccc(CN2CCCC3(CCN(S(=O)(=O)c4ccccc4)CC3)C2)cc1	/	/	/	/	-43.5%	/
N#Cc1cccc(NCC(=O)Nc2ccc3c(c2)OCCO3)c1	?	0.398µM*	0.631µM*	6.01µM*	12.6µM*	2.31µM*
Cc1cc(Nc2ccccc2)nc2cc(O)ccc12	?	-6.5%	-2.6%	16.9µM*	-5.7%	3.5%
COc1cc(C(C#N)N2N=C(c3ccccc3)CC2c2ccccc2)ccc1O (stereo not given)	?	12.0%	14.9%	?	-0.7%	?
CCOC(=O)/C(=C\C=C1/Sc2cc(OCC)c(OCC)cc2N1CC)C(C)=O	16.4µM*	2.3%	1.1%	0.5%	-46.8%	-5.0%
N#CC1=C(N)N(c2ccc(F)cc2)C2=C(C1c1ccc(O)cc1)S(=O)(=O)CC2 (stereo not given)	6.8%	1.4%	0.1%	21.3µM*	-30.8%	0.9%
O=C(O)COc1ccccc1/C=N/NC(=O)c1cc(-c2ccc(F)cc2)nc2ccccc12	?	-3.6%	-2.8%	1.9µM*	-0.6%	-0.3%
O=C(Nc1ccccc1)N1CCc2ccccc2C1	?	3.98µM*	?	21.3µM*	14.1µM*	14.8%
CCOC(=O)c1c(NC(=O)c2ccncc2)sc(C)c1C	-3.8%	-2.7%	-10.8%	-10.6%	-1.6%	-4.8%
C=CCNc1ncnc2c1cnn2-c1cccc(C)c1	?	1.41µM*	2.51µM*	4.78µM*	11.2µM*	2.91µM*
Cc1ccc(C)c(NC(=O)C(Cc2ccccc2)N2Cc3ccccc3C2=O)c1 (stereo not given)	/	/	/	-14.1%	/	/
O=S(=O)(c1cccs1)N1CCN(CC(O)COc2cc(Cl)ccc2Cl)CC1 (stereo not given)	8.2µM*	-22.3%	-3.0%	0.8%	-93.6%	-21.9%
COc1ccc(C(=O)Nc2cnc3ccccn3c2=O)cc1	?	3.55µM*	2.82µM*	16.9µM*	17.8µM*	?
Oc1csc(Cc2nc(-c3ccc(Br)cc3)cs2)n1	?	3.55µM*	3.16µM*	?	?	?
Cc1noc(C)c1CSCC(=O)Nc1nc(-c2ccc(F)c(F)c2)cs1	?	-5.2%	2.1%	-0.9%	/	-4.4%
Cc1cc([N+](=O)[O-])ccc1NC(=O)/C=C/c1cccs1	1.4%	?	?	?	15.8µM*	21.8%
CC(=O)Nc1ccc(S(=O)(=O)N/N=C/c2cccnc2)cc1	-0.4%	-1.9%	1.7%	2.7%	/	-2.0%
CCOC(=O)C1CCN(c2ncnc3c2[nH]c2cccc(OC)c23)CC1	?	4.5%	-0.5%	-18.8%	4.8%	-15.5%
COc1ccc2c(c1)C(=O)[C@@H](OC(=O)NC1CCCC1)[C@H](c1ccc(OC)c(Br)c1)O2	/	/	/	/	1.6%	/
SMILES	ELG1 DNA repair	Rab9 prom act	NPC1 promoter act	FLuc counter	SMN2 splice enh	ELG1 genotox
Cc1ccc(-n2ncc3c2CCCC3NC(=O)CCc2c(C)noc2C)cc1C (stereo not given)	?	-0.1%	1.1%	-2.6%	/	-8.1%
O=C(/C=C/c1cccs1)Nc1nc(-c2ccccc2)cs1	?	17.5%	18.1%	6.75µM*	-4.1%	18.9%
Cc1ccc2cc(CN(Cc3ccco3)C(=S)NCC3CCCO3)c(=O)[nH]c2c1C (stereo not given)	10.3µM*	-0.6%	-1.9%	-2.0%	2.5%	-3.0%
COc1ccc(S(=O)(=O)Nc2cccc(-c3ccc4nncn4n3)c2)c(OC)c1	2.3%	-5.8%	-14.3%	-1.7%	/	3.4%
CCOc1ccc(NC(=O)CSc2nnc(C3CC3)n2C2CC2)cc1	3.3%	-4.0%	-3.2%	-0.4%	/	-1.2%
O=C(N/N=C/c1ccc([N+](=O)[O-])o1)c1cc2ccccc2o1	?	-34.0%	-9.8%	-12.4%	/	-0.7%
COc1ccc(C2=C(N3CCN(c4cccc(C)c4)C(C)C3)c3ccccc3C2=O)cc1 (stereo not given)	/	/	/	-0.4%	1.5%	/
Cc1c(-c2ccccc2)c(=O)oc2c(CN3CCN(C)CC3)c(O)ccc12	/	/	/	-6.5%	/	/
O=C(CCc1ccccc1)OCC(=O)c1ccc([N+](=O)[O-])cc1	-6.8%	1.0%	-4.6%	-1.4%	2.7%	1.6%
COc1ccc(Cl)cc1NC(=O)c1cc(-c2cc(C)ccc2O)n[nH]1	-10.8%	-4.3%	-1.8%	-13.6%	/	-3.1%
CCOC(=O)c1ccc(NC(=O)Cn2nnc(-c3ccc(C(F)(F)F)cc3)n2)cc1	/	/	/	-2.7%	2.5%	/
Oc1c(C(c2cccc(Cl)c2)N2CCOCC2)sc2nc(-c3ccco3)nn12 (stereo not given)	/	/	/	-17.7%	/	/
N/C(=N\OC(=O)c1ccc2c(c1)OCO2)c1ccc(Cl)cc1	?	?	2.82µM*	0.849µM*	?	?
COc1ccc2c(c1)CCC/C2=N\Nc1nc(C(=O)NN)cs1	?	2.1%	22.0%	1.35µM*	/	5.3%
Cc1ccc(S(=O)(=O)c2nc(-c3cccc(Br)c3)oc2N2CCCCCC2)cc1	/	/	/	-2.7%	6.0%	/
CCCc1c(C(=O)NNc2ccc(C)cc2)cnn1-c1ccccc1	7.3µM*	-4.9%	2.5%	0.8%	/	4.9%
O=C(N/N=C\c1coc2ccccc2c1=O)c1ccco1	-3.0%	-2.1%	-6.4%	-27.5%	/	-8.5%
Cc1nn(CC(=O)NCc2ccc(N(C)C)cc2)c(=O)c2nn(-c3ccccc3)c(C)c12	/	/	/	-0.9%	/	/
